Screens as filed in PubChem.
ALDH1A1 block: blocks purified human ALDH1A1 activity | 220,000 tested, 7.3% active | AID 1030 | Potency, µM (titrated, usually from 75.3 µM), inactives show top-dose activity, negative = inhibition, actives largely listed as inhibitors | Purified ALDH1A1, NADH fluorescence, propionaldehyde substrate | P00352; active = well fitted inhibition curve with a large enough effect, not every such curve was filed as active; inconclusive = small, poorly fitted or top-dose-only effect, or another doubt; inactive = no such curve, though single readings can be large or run the other way;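 also: potency is read from the fitted curve at half-maximal effect; plate controls were no enzyme wells and a reference inhibitor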
Target sequence (P00352 whole entry, looked up): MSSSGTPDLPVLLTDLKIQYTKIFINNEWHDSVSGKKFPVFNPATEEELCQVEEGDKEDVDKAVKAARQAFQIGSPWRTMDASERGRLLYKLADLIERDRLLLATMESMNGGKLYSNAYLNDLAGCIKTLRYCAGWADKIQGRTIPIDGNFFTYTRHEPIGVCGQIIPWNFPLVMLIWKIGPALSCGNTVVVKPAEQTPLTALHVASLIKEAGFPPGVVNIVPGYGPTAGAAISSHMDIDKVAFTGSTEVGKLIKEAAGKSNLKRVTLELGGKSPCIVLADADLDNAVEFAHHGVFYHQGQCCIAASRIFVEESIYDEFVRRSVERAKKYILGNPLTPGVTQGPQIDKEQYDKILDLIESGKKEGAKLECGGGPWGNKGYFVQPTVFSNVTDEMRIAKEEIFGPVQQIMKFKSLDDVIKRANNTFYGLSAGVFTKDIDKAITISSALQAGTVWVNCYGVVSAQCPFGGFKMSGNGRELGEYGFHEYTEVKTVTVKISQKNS
CBFb RUNX1 block: blocks binding between human CBF-beta and RUNX1. Q01196+Q13951. AlphaScreen CBFb-His/RUNX1-biotin binding, biochemical. Potency, µM (titrated, usually from 59.8 µM), inactives show top-dose activity, negative = inhibition, most hits filed as inhibitors. 230,000 tested, under 10 active; also: % of control where 0% means no effect
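Inhibition was taken as any reduction in AlphaScreen signal from the CBF-beta–RUNX1 pair (His and biotin tags, 30 nM each), measured after compound (15 min) and bead (90 min) incubations at room temperature.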
HPGD inh: blocks human HPGD enzyme activity. Potency, µM, without a hit: at the highest dose activity change, negative = inhibition, hits mostly inhibitors. purified HPGD, NADH fluorescence kinetic, PGE2 substrate. 150,000 tested, 4.3% active; active = well fitted inhibition curve with a large enough effect, not every such curve was filed as active; inconclusive = small, poorly fitted or top-dose-only effect, or another doubt; inactive = no such curve, though single readings can be large or run the other way; also: potency is read from the fitted curve at half-maximal effect; % is scaled to controls: 0 for no effect and ±100 for the full control effect
Target sequence (P15428 whole entry, looked up): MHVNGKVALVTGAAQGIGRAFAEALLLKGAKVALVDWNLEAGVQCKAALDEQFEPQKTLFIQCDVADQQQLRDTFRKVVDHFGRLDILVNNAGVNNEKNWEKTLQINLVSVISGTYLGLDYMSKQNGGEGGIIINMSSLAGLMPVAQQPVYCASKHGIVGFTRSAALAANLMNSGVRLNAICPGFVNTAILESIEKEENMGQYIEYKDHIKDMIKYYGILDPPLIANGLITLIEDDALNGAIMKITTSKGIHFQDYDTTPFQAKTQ
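NADH formation kinetics: reaction with 30 uM PGE2 and 1 mM NAD+ (final), 20 nM enzyme, Tris-HCl pH 8 with Tween 20, after 15 min compound preincubation at room temperature. Fluorescence change, last versus first of five reads.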
HTT aggregate: inhibitors of mutant huntingtin aggregate formation in PC12 cells; PC12 HttQ103-GFP aggregates, Acumen cytometry, 40 h; Potency, µM (series often up to 46.1 µM), inactives show at the highest dose activity change, negative = inhibition, actives largely listed as inhibitors; 220,000 tested, 1.1% active; also: potency is read from the fitted curve at half-maximal effect; % is scaled to controls: 0 for no effect and ±100 for the full control effect; nearly all actives have a fitted effect of over 60% in size
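Read-out: GFP aggregate count by laser scanning cytometer (488 nm excitation, 500-530 nm emission, 1–25 µm objects >6 SD above background). Cells: PC12, inducible HTTex1-Q103-GFP, 100 nM tebufenozide; compounds titrated.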
PNC assembly inh: blocks assembly of the perinucleolar compartment | PC3M PTB-GFP, PNC prevalence imaging, 16 h; stronger effect = lower value | activity change (PNC), negative = inhibition, % at 10 µM | 140,000 tested, 3.1% active | AID 2417;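 active = readout at or below -70, meaning at least 70% loss of cells showing the perinucleolar compartment, a nuclear body marking cancer cells; inconclusive = readout between -30 and a set limit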;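 also: plate controls were DMSO wells for no effect and camptothecin positive control wells for full effect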
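Read-out is percentage of cells bearing a perinucleolar compartment, from automated 20x imaging of fixed, Hoechst-stained PC3M PTB-GFP cells. Cells were seeded 4 h, then exposed 16 h to compound (23 nl of library stock) in duplicate plates.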
HTT ATP protect: cytoprotection in Huntington HTT-Q103 PC12 cell model. Potency, µM (series often up to 56.4 µM), for inactives: cytoprotection (ATP increase), actives largely listed as activators. 230,000 tested, 0.14% active. PC12 HTT-Q103 induced, cytoprotection, ATP luminescence, 40 h. AID 1471; also: potency is read from the fitted curve at half-maximal effect; % of control where 0% means no effect; nearly all actives have a fitted effect of over 45% in size
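Compounds were screened for protection of PC12 cells against cell death after tebufenozide induction (100 nM final) of mutant Huntingtin exon 1 (Q103) fused to GFP.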
* hit, by the source's call; u = inconclusive; x = not tested or not shown; ! = a repeat was not active; [ ] = another dose, or the depositor's remark. Compounds with a hit are over-represented: about 11% of the library has one in this group of screens. Unless noted, calls follow the shape of the dose curve; as a rule, active = well fitted curve in the direction sought with a large enough effect; inconclusive = small, poorly fitted or top-dose-only effect, or another doubt; inactive = no such curve, though single readings can be large; an effect the other way counts as inactive or inconclusive.

SMILES	ALDH1A1 block	CBFb RUNX1 block	HPGD inh	HTT aggregate	PNC assembly inh	HTT ATP protect
COC(=O)C(C)N(C(=O)c1cccc(Cl)c1)c1c(C)cccc1C (centres undefined)	u	19%	-8%	-25%	-92*	13%
Cc1csc2ncc(C(=O)NCc3ccco3)c(=O)n12	u	u	u	-5%	-100*	-3%[10 µM]
COC(=O)c1cc(C(=O)Nc2ccc(S(N)(=O)=O)cc2)cc([N+](=O)[O-])c1	12%	-10%	x	0%	x	-30%
COCCNC(=O)[C@H](C)[C@H]1C[C@]1(C)[C@H](NC(=O)OCc1ccccc1)c1ccccc1	28µM*!	0%[2.36 µM]	-24%	9%	-2	3%
CN1CCc2c(sc3c2c(=O)n(-c2ccccc2)c2nnc(SCc4ccccc4)n32)C1	25µM*	-7%	u	-4%	7	-8%
COc1ccccc1N1CCN(C(CNS(C)(=O)=O)c2cccnc2)CC1 (centres undefined)	10µM*	5%	x	9%	x	2%
CN(C)C(=O)c1ccc(Oc2ccc(C(=O)N(C)C)cc2)cc1	u	1%	16µM*	2%	27	-31%
COc1cccc(CNC(=O)N[C@@H](C)C(=O)O)c1	x	3%	x	4%[9.22 µM]	x	-4%[10 µM]
CC(C)C[C@@H](/C=C/S(C)(=O)=O)NC(=O)[C@H](CC(C)C)NC(=O)[C@H](CC(C)C)NC(=O)OCc1ccccc1	u	-7%	x	x	x	-54%
O=c1[nH]n2c(=O)c3c([nH]c2c1N=Nc1cccc(C(F)(F)F)c1)CCCC3	0%	-26%	-27%	u	-19	14%[10 µM]
COc1ccc(C(=O)CNc2ccccc2C#N)cc1	u	5%	x	22%	x	14%
S=C(Nc1ccccc1Cl)N(Cc1ccccc1)Cc1cccnc1	7%	-1%	x	9%	x	-26%
O=C(O)C1(O)CC(O)C(O)C(O)C1 (centres undefined)	-6%	x	-5%	x	x	x
Cc1c2c(n3c(nc4ccccc43)c1C#N)N(CCN(C)C)CC2	u	13%	x	-7%[9.22 µM]	x	12%[10 µM]
COc1ccc(C(C)=O)cc1COc1ccc(-n2cnnn2)cc1	3.5µM*	-12%	u	-5%	-1	-54%
O=NC1=C(c2c(O)[nH]c3ccccc23)CCCC1	-2%	0%	1%	1%	2	-4%
O=S(=O)(Nc1ccc(-c2csc(-c3ccccc3)n2)cc1)c1ccc(F)cc1	1%	7%	-10%	-33%	-13	8%[10 µM]
O=C(O)C(=O)/C(=C\c1ccccc1)c1ccc2ccccc2n1	u	3%	u	-4%[9.22 µM]	-14	-22%
COc1ccc(C(=O)N2CCC3(CCCN(c4ncccn4)C3)CC2)cc1	-6%	x	-15%	x	x	-62%
N#Cc1c(N)nc(Sc2ccc(Cl)cc2)c(C#N)c1-c1ccccc1Cl	x	3%	x	-2%[9.22 µM]	x	18%[10 µM]
CCN1C(=O)CC(Sc2ccccc2C(=O)O)C1=O (centres undefined)	0%	0%	1%	2%	u	18%
O=C(Nc1cccc(C(=O)N2CCCC2)c1)c1ccccc1Cl	4µM*	-10%	-16%	13%	-21	-10%
O=C(Oc1c(Cl)cc(Cl)c2cccnc12)c1cccs1	u	5%	-2%	10µM*	-26	-61%[10 µM]
CN(C(=O)CSc1ccccc1C(=O)O)C1CCCCC1	3.2µM*	3%	-6%	17%[9.22 µM]	32	1%
FC(F)(F)c1ccccc1-c1nccc(N2CCNCC2)n1	15%	x	x	x	x	-3%
SMILES	ALDH1A1 block	CBFb RUNX1 block	HPGD inh	HTT aggregate	PNC assembly inh	HTT ATP protect
O=C(Nc1ccc2c(c1)OCO2)N1CCN(C(=O)C2CCCO2)CC1 (centres undefined)	-1%	3%	-12%	-7%	-100*	-10%
O=C(Nc1ccc(S(=O)(=O)Nc2ncccn2)cc1)c1ccc(S(=O)(=O)N2CCCC2)cc1	25µM*	0%	x	-11%	x	-30%
CCn1c2ccccc2c2cc(CN3CCN(Cc4cc(OC)ccc4O)CC3)ccc21	35µM*	u	x	u	x	x
Cc1ccc(C(=O)NCCn2cc(SCC(=O)Nc3cc(C)on3)c3ccccc32)cc1	13µM*	-2%	-6%	-3%	u	-51%
CCN=C1S/C(=C\c2ccc(O)c(OCC)c2)C(=O)N1CC	u	-6%	-16%	-1%	75	-1%[10 µM]
Cc1cc(/C=N/n2cnnc2)c(C)n1-c1ccc(Cl)cc1Cl	u	-8%	-5%	-7%	u	14%[10 µM]
O[C@@](CCN1CCCCC1)(c1ccccc1)C1CCCCC1	-6%[20.9 µM]	-2%[21.7 µM]	-5%	x	x	-1%[40.3 µM]
COC(=O)[C@@]1(Cc2ccc(F)cc2)[C@H]2c3cc(C(=O)N(C)C)n(CC4CC4)c3C[C@H]2CN1C(=O)c1ccccc1	5%	-10%	-11%	x	x	12%
Cc1cc(C=O)c(C)n1-c1ccc2c(c1)OCO2	1.4µM*	-7%	x	19%[9.22 µM]	x	7%[10 µM]
O=C(COC(=O)C12CC3CC(CC(O)(C3)C1)C2)NCCc1ccc(Cl)cc1	0%	3%	x	-23%	x	-20%
COc1cccc(NC(=O)Cc2nnc(SCC(=O)c3ccccc3)n2C)c1	8.9µM*	-4%	32µM*	-14%	230	-8%[0.074 µM]
CCN(CC)S(=O)(=O)c1cccc(C(=O)Oc2cccc(NC(=O)c3cccs3)c2)c1	-9%	5%	-15%	-3%	-108*	-16%[10 µM]
S=c1[nH]c2cc(Cl)ccc2s1	2.8µM*	1%	28µM*	-4%	47	-5%
C[C@]12O[C@H]1[C@@H](O)C(Br)=C(CO)[C@H]2O	4%	-7%	-4%	x	x	x
CN(C)CCn1c(CO)nc2c1c(=O)n(C)c(=O)n2C	-1%[13.5 µM]	x	-10%	x	x	-12%[10 µM]
O=C(Oc1ccc(/C=N/NC(=O)c2ccccc2O)cc1)c1ccccc1	-1%	-12%	7%	-18%	u	-7%
O=C(NNS(=O)(=O)c1ccc(Br)cc1)c1sccc1-n1cccc1	-16%	-7%	x	-3%	x	-19%
COc1ccc(Oc2cnc3ccccc3n2)cc1	2%	-3%	x	11µM*	x	-30%
